Compound activity deposited in PubChem BioAssay by National Center for Advancing Translational Sciences (NCATS).
An excerpt weighted towards active compounds, which were near 21% of everything screened.
Shiga toxin inh = Shiga toxin inhibition. Vero cells, Shiga toxin protein synthesis inhibition reporter. inhibition, % at 38.7 µM. 9.2% of 290,000 active. AID 2315; in the data active = inhibition mostly above about 28%, no sharp cut-off; inactive = mostly below about 43%; note: 0% is about no effect
HCMV inh = blocks human cytomegalovirus replication; HFF cells, HCMV-luciferase reporter, 72 h; active compounds read low; activity change, negative = inhibition, % at 57.5 µM; 4.5% of 410,000 active; AID 1259415; in the data active = activity change below about -60%; inconclusive = no clear call, values can overlap the other calls; inactive = above about -39%; note: % is set by controls: 0 for no effect and ±100 for the full control effect
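HFF cells seeded 16 h at 37C, treated with compounds, infected with luciferase-reporter HCMV at MOI 1 PFU/cell; luciferase read at 72 h post infection, normalized to buffer-only and Salinomycin controls.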
Pf growth 48h = inhibits P. falciparum growth in the first generation, 48 h. P. falciparum luciferase growth in erythrocytes, 48 h. Potency, µM (doses to about 28.7 µM), for the others: top-dose activity change, negative = inhibition, actives largely listed as inhibitors. 5.9% of 310,000 active; note: potency is the fitted concentration of half-maximal effect; % is set by controls: 0 for no effect and ±100 for the full control effect
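Firefly luciferase activity from engineered P. falciparum reports growth; inhibitors lower the luminescent signal. Cultures contained 2% hematocrit erythrocytes at 0.1% final parasitemia.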
HCV inh = inhibitors of hepatitis C virus infection | Huh7.5.1 HCVcc-Cre infection, luciferase reporter, 44 h | Potency, µM (top dose mostly 41.8 µM), for the others: at the highest dose activity change, negative = inhibition, actives largely listed as inhibitors | 3.4% of 340,000 active; note: potency is the fitted concentration of half-maximal effect; % is set by controls: 0 for no effect and ±100 for the full control effect
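Infectious HCV cell culture screen: compound-treated cells (1,000/well, pre-plated 4 h) are infected with HCVcc-Cre at roughly 0.5 moi and grown 44 h. Infection is quantified by luciferase signal after 15 min substrate incubation at room temperature.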
Cycloheximide cs = counter-screen for Shiga toxin inhibitors: cycloheximide protein synthesis inhibition; 12% of 300,000 active; max response, %; cell reporter, cycloheximide protein synthesis inhibition counterscreen; in the data active = max response mostly above about 13%, no sharp cut-off; inactive = mostly below about 14%; note: read at 38.3 µM for the half of the compounds with a filed dose; 0% is about no effect
Pf growth 96h = P. falciparum growth inhibition at 96 hour, primary screen for plastid delayed-death inhibitors; Potency, µM (series often up to 28.7 µM), for inactives: at the highest dose activity change, negative = inhibition, most hits filed as inhibitors; P. falciparum luciferase reporter growth, 96 h; 6.9% of 320,000 active; note: potency is the fitted concentration of half-maximal effect; % is set by controls: 0 for no effect and ±100 for the full control effect
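Parasite growth measured via integrated firefly luciferase reporter in P. falciparum. Infected erythrocytes at 2% hematocrit, 0.05% parasitemia final were treated 96 hours at 37 C under 5% CO2, and luminescence was read.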
* = called active by the depositor; [ ] = dose if it differs, or a comment. Unless noted, calls come from the whole dose curve; as a rule, active = well fitted inhibition curve with a large enough effect; inconclusive = small, poorly fitted or top-dose-only effect, or another doubt; inactive = no such curve, though single readings can be large or run the other way.

What do the screens show for `CCOc1ccc(Sc2cc(C(=O)NC(C)CC)c3ccccc3n2)cc1` (centres undefined)?
HCMV inh: 9

How did Cc1nn(Cc2ccccc2Cl)c2sc(C(=O)NC(C)(C)C)cc12 do in these assays?
Shiga toxin inh: -14; HCMV inh: inconclusive; HCV inh: inconclusive; Cycloheximide cs: -4; Pf growth 96h: inconclusive

Results for Cc1ccc(C(=O)NCCC(=O)NCc2ccco2)cc1 ?
Shiga toxin inh: -5; HCMV inh: 4; Pf growth 48h: 28%; HCV inh: 4%; Cycloheximide cs: -3; Pf growth 96h: 10µM*

How did Cc1ccc(C(=O)NCC(c2ccco2)S(=O)(=O)c2ccccc2)cc1C (centres undefined) do in these assays?
HCMV inh: 6

How did O=C(Nc1ccc(F)cc1)/C(Cl)=C/c1ccccc1 do in these assays?
Shiga toxin inh: 62*; HCMV inh: 6; Pf growth 48h: 94%; HCV inh: -23%; Cycloheximide cs: 40*; Pf growth 96h: 6%

Results for O=C(Nc1nc(-c2ccc(Cl)s2)cs1)c1ccccc1 ?
Shiga toxin inh: 45; HCMV inh: 6; HCV inh: inconclusive; Cycloheximide cs: 42*; Pf growth 96h: 9.3µM*

What do the screens show for `CCN(CC)S(=O)(=O)c1cc(NC(=O)c2cccc(N3C(=O)CCC3=O)c2)ccc1Cl`?
HCMV inh: -23; Pf growth 48h: inconclusive; HCV inh: inconclusive; Pf growth 96h: -12%

How did O=C1C(=O)N(CCO)C(c2ccccc2[N+](=O)[O-])/C1=C(\O)c1ccccc1 (centres undefined) do in these assays?
Shiga toxin inh: -5; HCMV inh: 57; Pf growth 48h: 33%; HCV inh: 17%; Cycloheximide cs: -5; Pf growth 96h: -1%

Results for NC(=O)c1ccc(NC(=O)CSc2nnc(-c3ccncc3)n2Cc2ccco2)cc1 ?
Shiga toxin inh: -2; HCMV inh: 11; Pf growth 48h: 3%; HCV inh: 17%; Cycloheximide cs: -4; Pf growth 96h: 7%

How did CC(=O)c1ccc(NC(=O)C2(c3ccccc3)CC2(Cl)Cl)cc1 (centres undefined) do in these assays?
Shiga toxin inh: 88*; HCMV inh: 54; Pf growth 48h: inconclusive; HCV inh: 12%; Cycloheximide cs: 40*; Pf growth 96h: inconclusive

How did Cc1cccc(C2c3[nH]c4ccccc4c3CCN2C(=O)Cc2nc(-c3ccccc3)n[nH]2)n1 (centres undefined) do in these assays?
Shiga toxin inh: -11; HCMV inh: 40; Pf growth 48h: 12µM*; HCV inh: inconclusive; Cycloheximide cs: -2; Pf growth 96h: 17%

Results for Cc1cccc(NC(=O)Cn2c(=O)n(CCCCCC(=O)NCc3ccc4c(c3)OCO4)c(=O)c3sccc32)c1 ?
HCMV inh: -22

What do the screens show for `Cc1ccc(C(=O)N/N=C\c2sccc2C)cn1`?
Shiga toxin inh: 73*; HCMV inh: 28; Pf growth 48h: 123%; HCV inh: 25%; Cycloheximide cs: 34*; Pf growth 96h: inconclusive

What do the screens show for `Cc1ccc(SCC(=O)NCCCc2ccccc2)cc1`?
Shiga toxin inh: -16; HCMV inh: inconclusive; Pf growth 48h: 14%; HCV inh: 16%; Cycloheximide cs: 4; Pf growth 96h: 0%

Results for COc1ccccc1CN(C)C(=O)COC(=O)c1c(C)noc1C ?
HCMV inh: 0; HCV inh: 1%

What do the screens show for `CCCCCCCCCCC(=O)NNC(=O)c1c(O)c2ccccc2n(CC)c1=O`?
Shiga toxin inh: 6; Pf growth 48h: 33%; Cycloheximide cs: 0; Pf growth 96h: -3%

How did O=C(CCC1CCCN(C(=O)c2ccc3c(c2)OCCO3)C1)NCc1ccccc1F (centres undefined) do in these assays?
Shiga toxin inh: 77*; HCMV inh: 118; Pf growth 48h: 107%; HCV inh: 1%; Cycloheximide cs: 48*; Pf growth 96h: inconclusive

Results for Cc1ccc(CC(=O)O/N=C(\N)c2ccncc2)cc1 ?
Shiga toxin inh: 60; HCMV inh: 6; Pf growth 48h: -10%; HCV inh: 3%; Cycloheximide cs: 30*; Pf growth 96h: 10%

Results for COc1ccccc1OCc1ccc(C(=O)Nc2ccc(Cl)cn2)o1 ?
Shiga toxin inh: 30; HCMV inh: inconclusive; Pf growth 48h: 61%; HCV inh: 0%; Cycloheximide cs: 12*; Pf growth 96h: -3%

Results for Cc1ccc(C)c(Cn2c(=O)c3c(nc4n3CCN4c3ccc(F)cc3)n(C)c2=O)c1 ?
HCMV inh: -29

What do the screens show for `Cc1ccccc1NC(=O)COC(=O)c1cc(=O)c2ccccc2o1`?
Shiga toxin inh: 3; Pf growth 48h: -26%; Cycloheximide cs: -2; Pf growth 96h: -2%

How did COc1ccc(CCC(=O)NNC(=O)Nc2ccccc2Cl)cc1 do in these assays?
Shiga toxin inh: -9; HCMV inh: -15; Pf growth 48h: 3%; HCV inh: 10%; Cycloheximide cs: -1; Pf growth 96h: 46%

What do the screens show for `Clc1ccc(Cc2nc(-c3cccnc3)no2)cc1`?
Shiga toxin inh: 10; HCMV inh: -24; Pf growth 48h: 19%; HCV inh: 11%; Cycloheximide cs: 17*; Pf growth 96h: 50%

What do the screens show for `CCOC(=O)C1(Cc2cccc(F)c2)CCN(C(=O)c2cnc(C)cn2)CC1`?
Shiga toxin inh: -11; HCMV inh: inconclusive; Pf growth 48h: -23%; HCV inh: 0%; Cycloheximide cs: 7; Pf growth 96h: -9%

Results for CSc1cccc(NS(=O)(=O)c2cn(C)c(C)n2)c1 ?
HCMV inh: 7

What do the screens show for `Cc1cc2ccccc2n1CCNC(=O)c1ccc(Br)o1`?
Shiga toxin inh: 28*; HCMV inh: -12; Pf growth 48h: inconclusive; HCV inh: -18%; Cycloheximide cs: 19*; Pf growth 96h: inconclusive

What do the screens show for `CS(=O)(=O)c1ccc2nc(NC(=O)Nc3ccc(Cl)c(Cl)c3)sc2c1`?
Shiga toxin inh: 12; HCMV inh: -38; Pf growth 48h: -22%; HCV inh: -3%; Cycloheximide cs: -2; Pf growth 96h: 47%

What do the screens show for `Cc1ccc(S(=O)(=O)N(C)/N=C/c2ccc(N(C)C)cc2)cc1`?
Shiga toxin inh: 70*; HCV inh: -22%; Cycloheximide cs: 57*; Pf growth 96h: 62%

How did Cn1cnc2c(=O)oc3ccc(S(=O)(=O)N4CCN(c5ccccc5F)CC4)cc3c21 do in these assays?
HCMV inh: 9
